Assay results taken from PubChem BioAssay AID1611 (NINDS Approved Drug Screening Program, 2009).

Assay: inducers of human heat shock response, cell-based, HSE luciferase (AID 1611)
Conditions: human cells, HSE-luciferase heat shock reporter; stronger effect = higher value

| Structure (SMILES) | fold change |
| --- | --- |
| Cc1onc(-c2ccccc2)c1C(=O)NC1C(=O)N2[C@@H]1SC(C)(C)[C@@H]2C(=O)O (some centres undefined) | 1.85 |
| CC(=O)O[C@]1(C(C)=O)CCC2C3C=C(Cl)C4=CC(=O)[C@@H]5C[C@@H]5[C@]4(C)C3CC[C@@]21C (some centres undefined) | 9.01 |
| CN(C)CCOC(c1ccccc1)c1ccccc1 (tested in a mixture with another compound) | 0.8 |
| CN[C@@H]1[C@H](OC2[C@H](O[C@H]3[C@H](O)[C@@H](O)[C@H](N=C(N)N)[C@@H](O)[C@@H]3N=C(N)N)O[C@@H](C)[C@]2(O)C=O)O[C@@H](CO)[C@H](O)[C@H]1O (some centres undefined) | 1.17 |
| Cc1ccc(/C(=C\CN2CCCC2)c2ccccn2)cc1 | 0.61 |
| Cc1ccc(S(=O)(=O)NC(=O)NN2CCCCCC2)cc1 | 0.73 |
| Cn1c(=O)c2c(ncn2CCO)n(C)c1=O | 0.58 |
| CN(C)C(=O)C(CCN1CCC(O)(c2ccc(Cl)cc2)CC1)(c1ccccc1)c1ccccc1 | 1.52 |
| O=c1c(O)cc2c(O)oc3c(=O)c(O)cc4c3c2c1CC=4O | 1.46 |
| CN(Cc1cnc2nc(N)nc(N)c2n1)c1ccc(C(=O)N[C@@H](CCC(=O)O)C(=O)O)cc1 | 0.91 |
| CC(Cc1ccc(O)c(O)c1)(NN)C(=O)O (centres undefined) | 1.02 |
| CN(C)CCC(c1ccccc1)c1ccccn1 (centres undefined) | 1.7 |
| NC(=O)c1cnccn1 | 1.78 |
| OCc1ccccc1O[C@@H]1O[C@H](CO)[C@@H](O)[C@H](O)[C@H]1O | 1.04 |
| O=C1OCCN1/N=C/c1ccc([N+](=O)[O-])o1 | 1.79 |
| NC(=O)NC1NC(=O)NC1=O (centres undefined) | 0.91 |
| CC(=O)Oc1ccc2c(c1)CCC1C2CC[C@@]2(C)C1CC[C@@H]2OC(C)=O (some centres undefined) | 1.07 |
| CCCCC1(COC(=O)CCC(=O)O)C(=O)N(c2ccccc2)N(c2ccccc2)C1=O | 0.82 |
| C=CCc1ccccc1OCC(O)CNC(C)C (centres undefined) | 1.15 |
| C[n+]1c2cc(N)ccc2cc2ccc(N)cc21 | 1.45 |

| Structure (SMILES) | fold change |
| --- | --- |
| COc1ccccc1OCC(O)CO (centres undefined) | 1 |
| NC(=O)c1ccc[n+]([C@@H]2O[C@H](COP(=O)([O-])OP(=O)(O)OC[C@H]3O[C@@H](n4cnc5c(N)ncnc54)[C@H](O)[C@@H]3O)[C@@H](O)[C@H]2O)c1 | 1.11 |
| CCCCCCCCCCCCCCCC(=O)OC/C=C(C)/C=C/C=C(C)/C=C/C1=C(C)CCCC1(C)C | 1.08 |
| CN(C)CC/C=C1\c2ccccc2Sc2ccc(Cl)cc21 | 1.34 |
| Cc1ccc(C(=O)c2ccc(CC(=O)O)n2C)cc1 | 279 |
| C#CCN(C)Cc1ccccc1 | 1.01 |
| CC(CN(C)C)CN1c2ccccc2CCc2ccccc21 (centres undefined) | 1.16 |
| COc1cccc(OC)c1C(=O)N[C@@H]1C(=O)N2[C@@H]1SC(C)(C)[C@@H]2C(=O)O | 0.82 |
| Nc1ncn([C@@H]2O[C@H](CO)[C@@H](O)[C@H]2O)c(=O)n1 | 1.3 |
| O=C(CCCN1CC=C(n2c(=O)[nH]c3ccccc32)CC1)c1ccc(F)cc1 | 0.88 |
| CN(C)c1ccc(C(=C2C=CC(=[N+](C)C)C=C2)c2ccc(N(C)C)cc2)cc1 | 1.22 |
| CC[C@H]1OC(=O)[C@H](C)[C@@H](O[C@H]2C[C@@](C)(OC)[C@@H](O)[C@H](C)O2)[C@H](C)[C@@H](O[C@@H]2O[C@H](C)C[C@H](N(C)C)[C@H]2O)[C@](C)(O)C[C@@H](C)CN(C)[C@H](C)[C@@H](O)[C@]1(C)O | 293 |
| C1CNCCN1 | 1.04 |
| CC(=O)N(O)CCCCCNC(=O)CCC(=O)N(O)CCCCCNC(=O)CCC(=O)N(O)CCCCCN | 0.7 |
| CN[C@@H]1[C@H](O)[C@H](NC)[C@H]2O[C@@]3(O)C(=O)C[C@@H](C)O[C@H]3O[C@@H]2[C@H]1O | 1.27 |
| CC1(C)O[C@@H]2CC3C4C[C@H](F)C5=CC(=O)CC[C@]5(C)C4[C@@H](O)C[C@]3(C)[C@]2(C(=O)CO)O1 (some centres undefined) | 1.35 |
| NC[C@@H]1O[C@H](O[C@@H]2[C@@H](CO)OC(O[C@@H]3[C@@H](O)[C@H](N)C[C@H](N)[C@H]3OC3O[C@H](CN)[C@@H](O)[C@H](O)[C@H]3N)[C@@H]2O)[C@H](N)[C@@H](O)[C@@H]1O (some centres undefined) | 0.96 |
| CCOC(=O)C(Cc1ccc(O)cc1)NC(C)=O (centres undefined) | 0.71 |
| Cc1cc(C)nc(NS(=O)(=O)c2ccc(N)cc2)n1 | 1.02 |
